The campaign covered roughly 300,000 compounds. About 1,200 (0.4%) were called active. Where a call stands in place of a potency, no number is given. Roughly 3% stayed inconclusive and do not appear here. The call rests on the fitted dose curve; in most records, active means well fitted inhibition curve with a large enough effect; inconclusive means small, poorly fitted or top-dose-only effect, or another doubt; inactive means no such curve, though single readings can be large or run the other way. The sample as a whole holds a higher share of actives than the screen did.
Each molecule was assayed against Lysosomal alpha-glucosidase (Homo sapiens) (UniProt P10253) (assay: qHTS Assay for Inhibitors and Activators of Human alpha-Glucosidase Cleavage of Glycogen). Settings: recombinant GAA, glycogen substrate, Amplex Red glucose oxidase fluorescence; series mostly up to 76.3 µM.
Method in brief: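 Recombinant enzyme (4 nM final) with compounds titrated up to 77 uM and bovine liver glycogen (30 ug) in citrate pH 5.0, 0.01% Tween-20, 37 C 40 min. Released glucose detected by Amplex Red/glucose oxidase (Ex 573/Em 610); AC50 from Hill fits.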
For `CCc1cccc(NC(=O)CN(C)S(=O)(=O)c2ccc3[nH]c4c(c3c2)CCCC4)c1`, the Potency was “inactive”. In the case of `CCOc1ccc(N(CC)S(=O)(=O)N2CCCC(C(=O)Nc3ccc(C(C)=O)cc3)C2)cc1` (centres undefined), the Potency is reported as “inactive”. In the case of `CC(=O)c1ccc(NC(=O)Nc2ccc([N+](=O)[O-])cc2C)cc1`, the Potency is reported as “inactive”. For `CC(C)C1N=C2c3ccccc3N=C(SCC(=O)c3ccc(O)c(O)c3)N2C1=O` (centres undefined), the Potency was 12.5 µM (active). `CC(C)S(=O)(=O)c1oc(-c2ccc(F)cc2)nc1S(=O)(=O)c1ccc(F)cc1` was tested, and the Potency was “inactive”. For `Cn1c(SCC(=O)N/N=C/c2ccc(O)c(O)c2)nc2ccccc21`, the Potency was 8.91 µM (active). `O=C(O)c1[nH]c2ccccc2c1C(c1cccc(O)c1)c1c(C(=O)O)[nH]c2ccccc12` was tested, and the Potency was “inactive”. With `O=[N+]([O-])c1ccc(N(CCO)Cc2ccccc2)c([N+](=O)[O-])c1` the Potency was 10 µM (active). For `O=C(Nc1nc2c(s1)CCCC2)c1ccccc1F`, the Potency was “inactive”. In the case of `Cc1cccc(C(=O)NCCc2nc3ccccc3n2Cc2ccccc2Cl)c1`, the Potency is reported as “inactive”. In the case of `Cc1ccc(NNC(=O)c2cccs2)cc1Cl`, the Potency is reported as 14.1 µM (active). With `Cc1c(C(=O)N2CCCC2)oc2c1-c1nn(CC(=O)NCc3ccc(OC(C)C)cc3)cc1CC2` the Potency was “inactive”. `COc1ccc(CNC(=O)c2ccc(NC(=O)N3CC4CCCN4c4ccccc43)cc2)cc1` (centres undefined) was tested, and the Potency was 17.8 µM (active). `Cc1ccc(Cl)cc1NC(=O)/C(C#N)=C\c1cn(Cc2ccc(F)cc2)c2ccccc12` was tested, and the Potency was “inactive”. With `CCN(CCCNC(=O)c1cc2cc3cc(OC)ccc3nc2s1)c1ccccc1` the Potency was “inactive”. With `Cc1nnc(NCc2ccccc2)c2c1nnn2Cc1ccc(F)cc1` the Potency was “inactive”. In the case of `C=CC[n+]1c(-c2ccc(C)cc2)csc1NNC(=O)Nc1ccccc1`, the Potency is reported as 25.1 µM (active). With `CSc1nc(-c2ccccc2Cl)nc2c1Cc1c(CO)cnc(C)c1O2` the Potency was “inactive”. For `COc1ccc(Cn2c(=O)n(-c3ccccc3C)c(=O)c3c4c(sc32)CN(C(C)=O)CC4)cc1`, the Potency was “inactive”. For `O=c1[nH]c(=S)[nH]c2[nH]c(=S)[nH]c12`, the Potency was 39.8 µM (active). With `Oc1ccccc1-c1nc2ccc(Cl)cn2c1Nc1ccc2c(c1)OCCO2` the Potency was “inactive”. With `CCCC(=O)Nc1c(O)c2ccccc2[nH]c1=O` the Potency was “inactive”. `Cc1c(C)c2ccc(OCC(=O)N3CCC(C(=O)O)CC3)c(C)c2oc1=O` was tested, and the Potency was “inactive”. With `CCOc1ccc(N(CC)C(=O)c2noc3c2COc2ccc(C)cc2-3)cc1` the Potency was “inactive”. `CC(=O)c1ccc(NC(=O)c2nc(-c3ccc(C)cc3)n3c2CCCCC3)cc1` was tested, and the Potency was “inactive”. In the case of `Cc1nc2nc(NCc3cccc(Br)c3)[nH]n2c(=O)c1Cc1ccccc1`, the Potency is reported as “inactive”. In the case of `CSc1nc(Nc2ccc(F)cc2)cc(-c2ccccc2)n1`, the Potency is reported as “inactive”. With `Cc1oc(-c2ccccc2)nc1Cn1c(SCc2cccc(C(F)(F)F)c2)nc2cccnc21` the Potency was “inactive”. For `CCC(C)(C)NC(=O)C1c2ccccc2Oc2ccccc21`, the Potency was “inactive”. In the case of `O=C(Nc1ccc2nc(SCCOc3ccccc3Cl)sc2c1)c1ccco1`, the Potency is reported as “inactive”. `CCC(C)NC(=O)C1c2ccccc2Oc2ccccc21` (centres undefined) was tested, and the Potency was “inactive”. `CC(=O)C1(C)N(O)C(C)(C)C(c2cccs2)=[N+]1[O-]` (centres undefined) was tested, and the Potency was “inactive”. With `CN(C(=O)CSc1nc2ccc(NC(=O)COc3ccccc3)cc2s1)c1ccccc1` the Potency was “inactive”. In the case of `CCOC(=O)C(=CNNc1ccsc1C(=O)OC)C(=O)OCC`, the Potency is reported as 14 µM (active). With `COc1ccc(NC(=O)c2sc(N)nc2-c2ccccc2)cc1` the Potency was “inactive”. For `Cc1cccc2nc(-c3ccc(Cl)s3)c(Nc3ccc4c(c3)OCCO4)n12`, the Potency was 7.94 µM (active). In the case of `O=[N+]([O-])c1ccccc1Nc1ccc(O)cc1`, the Potency is reported as 10 µM (active). In the case of `c1cnn(-c2cc(N3CCOCC3)ncn2)c1`, the Potency is reported as “inactive”. With `CCOc1ccc(CNC(=O)C2CCN(c3nnc(-n4cccc4CNc4ccc(C)cc4)s3)CC2)cc1OC` the Potency was 31.6 µM (active). For `COc1ccc(-c2csc(Nc3ccc(O)cc3)n2)cc1`, the Potency was 11.2 µM (active). In the case of `O=C(Nc1cc(N2CCOCC2)ncn1)NC1(C(F)(F)F)Oc2ccc(Cl)cc2O1` (centres undefined), the Potency is reported as 11.1 µM (active). `COc1ccc2[nH]c3c(c2c1)CCN(C(=O)CCC1CCCC1)C3c1ccc(F)cc1` (centres undefined) was tested, and the Potency was “inactive”. In the case of `CC(C)C(=O)Nc1nc2c(s1)CC(C(C)(C)C)CC2` (centres undefined), the Potency is reported as “inactive”. For `COc1ccccc1CNc1ccc(-c2nc(-c3ccccc3C)no2)cc1[N+](=O)[O-]`, the Potency was “inactive”. `CCc1ccc(C(=O)CC2(O)C(=O)N(CCc3ccccc3)c3ccc(Br)cc32)cc1` (centres undefined) was tested, and the Potency was “inactive”. In the case of `CCC(=O)N1CCc2cc(S(=O)(=O)NC(CC(C)C)C(=O)NCCc3cccc(C)c3)ccc21` (centres undefined), the Potency is reported as “inactive”. `O=C(CCc1ccccc1)NNC(=O)c1ccc(Br)cc1` was tested, and the Potency was “inactive”. With `Cc1ccc(Nc2ccccc2N)cc1` the Potency was 50.1 µM (active). With `COc1cc(OC)nc(NC(=O)CCl)n1` the Potency was “inactive”. In the case of `CCC(C)NC(=O)CSC1=Nc2ccccc2C2=NC(CCC(=O)NCc3ccco3)C(=O)N12` (centres undefined), the Potency is reported as “inactive”. `COc1ccc2c(c1)Cc1sc(NC(=O)c3ccccc3Br)nc1-2` was tested, and the Potency was “inactive”. With `CN(CC(=O)Nc1cccc(C(F)(F)F)c1)S(=O)(=O)c1cccs1` the Potency was “inactive”. In the case of `CCc1nnc(SCc2c(F)cccc2Cl)c2cc3sccc3n12`, the Potency is reported as “inactive”. With `COc1ccc(N2CCN(S(=O)(=O)c3ccc4c(c3)CC(=O)N4)CC2)cc1` the Potency was 59.8 µM (active). In the case of `CCCn1c2ccccc2c2cnn(CC(=O)NCC3CCN(Cc4ccc(C)cc4)CC3)c(=O)c21`, the Potency is reported as “inactive”. `O=S(=O)(c1ccc(Br)cc1)c1nnn2c1nc(N1CCOCC1)c1sccc12` was tested, and the Potency was “inactive”. For `COc1ccc(-c2csc(Cc3nc(O)cs3)n2)cc1`, the Potency was “inactive”. With `Nc1ccc(Nc2ccccc2)cc1` the Potency was “inactive”. In the case of `Cc1ccc(-c2cc(N)n(Cc3cccc(Cl)c3)n2)cc1`, the Potency is reported as “inactive”. For `COc1ccccc1C(=O)NCCn1cc(SCc2ccccc2Cl)c2ccccc21`, the Potency was “inactive”. In the case of `COc1cccc(NC(=O)CN2C(=O)c3ccccc3Sc3ncccc32)c1`, the Potency is reported as “inactive”. With `Cc1c(Cl)cccc1NC(=O)C1CCCN(C(=O)c2cnn(-c3ccccc3)c2-n2cccc2)C1` (centres undefined) the Potency was “inactive”. For `COc1cc(Nc2nc(-c3ccc(OC)c(OC)c3)nc3ccccc23)cc(OC)c1`, the Potency was “inactive”. `COC(=O)c1sccc1NC(=S)Nc1ccc(C)cc1` was tested, and the Potency was “inactive”. With `O=C(N/N=C/c1ccc(O)c(O)c1)C1c2ccccc2Oc2ccccc21` the Potency was 14.1 µM (active). With `CCn1cc(C(=O)NCCc2ccccc2)c(=O)c2cc(S(=O)(=O)N3CCCCCC3)ccc21` the Potency was “inactive”. In the case of `COC(=O)c1cc(NC(=O)c2ccco2)ccc1N1CCOCC1`, the Potency is reported as “inactive”. `CCOc1ccc2nc(N3CCCC(C(=O)Nc4cc(C)ccc4C)C3)sc2c1` (centres undefined) was tested, and the Potency was “inactive”. With `CCOc1ccc(N2CC(C)Cn3c2nc2c3c(=O)n(Cc3c(F)cccc3Cl)c(=O)n2C)cc1` (centres undefined) the Potency was “inactive”. In the case of `Nc1ccc(-c2nnc(-c3ccccc3)o2)cc1`, the Potency is reported as “inactive”. `COc1ccccc1CNC(=O)CCn1c(=O)c2ccccc2n(CC(=O)Nc2cccc(Cl)c2)c1=O` was tested, and the Potency was “inactive”. With `OCCN(Cc1ccccc1)Cc1ccc(Cl)cc1` the Potency was “inactive”. For `CCOc1ccc(N/C=C/C(=O)c2ccccc2)cc1`, the Potency was “inactive”. With `Cn1c(=O)n(C)c2cc(CNc3ccc(N4CCOCC4)c(C(=O)O)c3)ccc21` the Potency was 9.92 µM (active). `CC1=C(C(=O)OCC2CCCCC2)C(c2c(F)cccc2Cl)CC(=O)N1` (centres undefined) was tested, and the Potency was “inactive”. In the case of `Cc1cc(NC(=O)C2CCC(CNS(=O)(=O)c3ccc(Br)s3)CC2)ccc1Br` (centres undefined), the Potency is reported as “inactive”. With `CC(CC(=O)N1CCN(c2ccccc2)CC1)c1ccccc1` (centres undefined) the Potency was “inactive”. `CCN(CC)S(=O)(=O)c1ccc(N2CCOCC2)c(C(=O)O)c1` was tested, and the Potency was “inactive”. For `COC(=O)c1cccc(Cn2nnc3sc4c(c3c2=O)CCC(C(C)(C)C)C4)c1` (centres undefined), the Potency was “inactive”. For `COc1cccc(CC(=O)Nc2nc(-c3ccc(OC)c(OC)c3)cs2)c1`, the Potency was “inactive”. With `Oc1ccc(/C=N/Nc2ccc(C(F)(F)F)cn2)cc1O` the Potency was 3.52 µM (active). With `COc1ccccc1C(=O)Nc1c(C(=O)N(C)Cc2ccccc2)sc2nc(C)c(Cl)c(C)c12` the Potency was “inactive”. With `CCOc1ccccc1C(=O)NC1(C(F)(F)F)NC(=O)N(CCc2ccc(OC)c(OC)c2)C1=O` (centres undefined) the Potency was “inactive”. `COC(=O)c1sccc1NC(=O)CCC1CCCC1` was tested, and the Potency was “inactive”. For `O=C(CN1CCN(c2ccc(O)cc2)CC1)Nc1ccc(-c2ccccc2)cc1`, the Potency was 10 µM (active). In the case of `NS(=O)(=O)c1ccc(Nc2nc(-c3ccccc3)cs2)cc1`, the Potency is reported as “inactive”. `COc1ccccc1NC(=O)Cn1cnc2ccc(S(=O)(=O)N3CCC(C)CC3)cc2c1=O` was tested, and the Potency was “inactive”. For `O=C(c1ccc(C(F)(F)F)cc1)N1CCC(c2nc(-c3ccc(S(=O)(=O)N4CCCC4)cc3)no2)CC1`, the Potency was “inactive”. In the case of `COc1cccc(C(=O)NC(=O)Nc2ccc(-c3cc(C(F)(F)F)nn3-c3ccccc3)cc2)c1`, the Potency is reported as “inactive”. For `O=C(CNC(=O)C1COc2ccccc2O1)N/N=C/c1cc(Br)c(O)c(Br)c1` (centres undefined), the Potency was “inactive”. For `N#C/C=C\Oc1ccc(Cl)cc1N`, the Potency was 9.92 µM (active). With `COc1ccc(-c2cc(=O)c3c(O)cc(O[C@@H]4O[C@H](CO[C@@H]5O[C@@H](C)[C@H](O)[C@@H](O)[C@H]5O)[C@@H](O)[C@H](O)[C@H]4O)cc3o2)cc1O` the Potency was “inactive”. With `CCn1c2ccccc2c2cc(NC(=S)N3CCOCC3)ccc21` the Potency was 12.5 µM (active). For `O=C(CN1C(=O)COc2ccc(Cl)cc21)Nc1ccc(N2CCOCC2)cc1`, the Potency was “inactive”. In the case of `CC(C)Cn1c(=O)c2ccccc2n2c(CCC(=O)N3CCN(c4cccc(Cl)c4)CC3)nnc12`, the Potency is reported as “inactive”. With `CCc1ccc(NC(=O)N2CCN(c3ccccc3)CC2)cc1` the Potency was “inactive”. In the case of `Cc1ccc(Nc2c(-c3ccc(C)s3)nc3ccccn23)cc1`, the Potency is reported as “inactive”. With `CNC(=S)Nc1ccc([N+](=O)[O-])cc1` the Potency was “inactive”. For `CC(=O)Nc1ccc(S(=O)(=O)NNC(=O)CCc2ccccc2)cc1`, the Potency was “inactive”. In the case of `Cc1c(C)c(C)c2[nH]c(=S)[nH]c2c1C`, the Potency is reported as “inactive”. For `CC(Nc1ccc(-c2nc(-c3ccco3)no2)cc1[N+](=O)[O-])c1ccccc1` (centres undefined), the Potency was “inactive”. With `O=c1c2cccnc2n(Cc2cccc(F)c2)c(=O)n1Cc1ccccc1Cl` the Potency was “inactive”. In the case of `O=S(=O)(NCCc1nnc2ccc(SCc3ccc(Cl)cc3Cl)nn12)c1ccccc1`, the Potency is reported as “inactive”. In the case of `COc1ccc(NC(=O)CSc2nc3ncccc3[nH]2)c(OC)c1`, the Potency is reported as “inactive”.
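Further: the screen sought inhibitors and activators.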
Potency means the concentration at half of the fitted maximal effect.
